Source: PubChem BioAssay AID504941 (Broad Institute, 2011)
Hit rate of the full screen: of about 1,200 compounds, about 170 (14%) were called active. No rule for the calls is given here. These entries were drawn from the full list. Potency and affinity values are given separately.

Experiment: E. coli Tat export inhibitors, dose response, cherry-pick, set 2, plate reader (AID 504941)
Details: E. coli Tat transport reporter; series mostly up to 38 µM; activity change, negative = inhibition: at the top concentration

Activity change, negative = inhibition, inactive:
CCCOc1cccc(C(=O)Nc2ccc(Br)cc2F)c1 -4.33%
COc1ccc(OC)c(NC(=O)c2cccnc2)c1 0.43%
Cc1nn(-c2ccccc2)c(C)c1NC(=O)COC(=O)c1ccc(Cl)c(S(N)(=O)=O)c1 3.3%
CNC(=S)N1CCN(c2c(F)cc3c(=O)c(C(=O)O)cn(C4CC4)c3c2OC)CC1C (stereo not given) 395%
COc1cc(C(=O)Oc2cc(C)cc(C)c2)cc(OC)c1OC 36%
Cc1ccc(C2CC(c3ccccc3)n3ncnc3N2)cc1 (stereo not given) -27.9%
COc1cc(OC)cc(C(=O)NC2CC(C)(C)NC(C)(C)C2)c1 -3.59%
Cc1ccccc1NC(=O)CCN1CCN(CCO)CC1 8.38%
CN(Cc1cn[nH]c1-c1ccc(-c2ccccc2)cc1)CC1CCOCC1 -2.3%
Cc1ccc(Cn2c(=O)oc3ccccc32)cc1 37.8%
O=C(NCc1cccs1)c1cccnc1C(=O)O -11.6%
COc1cc(/C=C(\C#N)c2nn(CCO)c(N)c2C#N)cc(OC)c1OC -2.58%
CCN(CC(=O)NCc1ccc(F)cc1)CC(=O)Nc1ccc(S(=O)(=O)N2CCCC2)cc1 -0.571%
CC1CCN(C(=O)C2(NC(=O)Nc3cccc(F)c3)CCCCC2)CC1 18.6%
O=C(CSc1nc2ccccc2c(=O)n1CCCN1CCOCC1)Nc1ccc2c(c1)OCO2 -4.12%
Cc1nc(SCc2nc3ccccc3[nH]2)c2oc3ccccc3c2n1 -11.4%
Nc1ccc(C(=O)Nc2nc3ccccc3s2)cc1 2.47%
COCc1cc(C)n(CC(=O)NC(C)c2ccccc2)c(=O)c1C#N (stereo not given) 4.42%
COc1ccc(S(=O)(=O)Nc2nc3c(s2)CCCC3)cc1 15.9%
CCCCOCC1CN(c2ccccc2)C(=O)CS1 (stereo not given) -12.1%
Cc1ccc(NC(=O)COC(=O)CCC(=O)c2cccs2)c(C)c1 -7.07%
Cc1ccc(C)c(NC(=O)CCN2CCc3ccccc3C2)c1 10.6%
COc1ccc(N(CC(=O)NCc2ccc(Cl)cc2)S(=O)(=O)c2ccccc2[N+](=O)[O-])c(OC)c1 13.4%
Cc1cc(C)nc(SC(C)C(=O)N/N=C/c2cccs2)n1 (stereo not given) -3.03%
Cc1ccc(C(=O)c2cnc3ccccc3c2-c2ccccc2)cc1 6.74%
CC1=NCC(C)c2c1[nH]c1ccccc21 (stereo not given) 18.7%
Cc1cccc(/C=N/NC(=O)c2cc(C3CC3)nc3ccccc23)n1 0.812%
O=C(NCc1ccccc1)C(=O)NCC1OCCN1S(=O)(=O)c1ccc([N+](=O)[O-])cc1 (stereo not given) 2.79%
Cc1noc(C)c1COC(=O)c1cccc(S(=O)(=O)N2CCOCC2)c1 13.1%
C#CCOCCOCCOCCNc1nc(N2CCN(C(=O)Cn3cc(CC(C)O)nn3)CC2)nc(N2CCN(C(=O)[C@H](CCCCN)n3cc(CCCC)nn3)CC2)n1 (stereo not given in full) 13.3%
COc1cccc(-n2c(SCc3ccccn3)nc3c(c2=O)SCC3)c1 38.5%
Cc1ccc2cccc(OCC(=O)N3CCc4ccccc43)c2n1 2.15%
COc1ccc(CCNC(=O)/C=C/c2ccco2)cc1OC 9.53%
COc1ccccc1N1CCN(c2nc(-c3ccccc3)cc(C(F)(F)F)n2)CC1 -1.92%
Cc1ccccc1OCC(=O)Nc1nnc(-c2ccncc2)s1 -14.8%
NC1C2CN(c3nc4c(cc3F)c(=O)c(C(=O)O)cn4-c3ccc(F)cc3F)CC12 (stereo not given) -67.3%
CSc1cccc(NC(=O)CN(C)S(=O)(=O)c2cnc[nH]2)c1 -1.69%
O=C(N/C(=C/c1ccccc1)C(=O)N1CCCCC1)c1ccc(Br)o1 12.3%
COc1cccc(NC(=O)c2ccc3c(SCC(=O)O)c4c(nc3c2)CCCC4)c1 9.97%
COc1ccc(OC)c(C(=O)CSc2nnc(-c3cccs3)o2)c1 30.7%
CC(C)OC(=O)c1nn2c(C(F)(F)F)cc(-c3ccco3)nc2c1Cl -0.449%
O=C(Nc1ccc(Br)cc1)C1CC(O)CN1C(=O)Oc1ccccc1 (stereo not given) -1.35%
CCOc1ccc(NC(C(=O)Nc2cccc(C(C)=O)c2)c2ccccc2)cc1 (stereo not given) 3.76%
O=C(NC1CC1)c1ccc(N2CCCCC2)c([N+](=O)[O-])c1 -2.46%
COc1cc2cc(CN(CCO)S(=O)(=O)c3ccccc3Cl)c(=O)[nH]c2cc1OC -14.1%
